In the supplement of paper PMC12067926:
A number with no mark means an inactive call.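 How the source made its calls: active = growth AUC significantly below the DMSO wells by Dunnett test; inactive = the rest.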

System: Pseudomonas 6 (Pseudomonas sp.)
Assay: relative growth (AUC of 72 h growth curve relative to DMSO control, dAUC) (ratio); higher = more growth (less inhibition), active = hit call of the paper
Settings: 20 µM
Procedure, shortened: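 Isolates from Icelandic stream sediments and Silwood Park soil, along with whole sediment communities, were grown in Luria–Bertani medium to carrying capacity and diluted 1:100 into 96-well plates with each chemical at 20 µM (1% DMSO). A600 was measured hourly for 72 h, and values were averaged over three biological replicates. Relative growth (dAUC) is the spline-integrated growth-curve area over the mean of the DMSO controls.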

| Compound | relative growth |
| --- | --- |
| CCCSP(=O)(OCC)Oc1ccc(Br)cc1Cl (configuration not stated) | 1.04 |
| CC1(C(=O)Nc2ccc(O)c(Cl)c2Cl)CCCCC1 | 1.16 |
| C[N+](C)(C)CCCl | 1.07 |
| CCc1cnc(C2=NC(C)(C(C)C)C(=O)N2)c(C(=O)O)c1 (configuration not stated) | 1.04 |
| CC[C@H](C)[C@H]1O[C@]2(C=C[C@@H]1C)C[C@@H]1C[C@@H](C/C=C(\C)[C@@H](O[C@H]3C[C@H](OC)[C@@H](O[C@H]4C[C@H](OC)[C@@H](O)[C@H](C)O4)[C@H](C)O3)[C@@H](C)/C=C/C=C3\CO[C@@H]4[C@H](O)C(C)=C[C@@H](C(=O)O1)[C@]34O)O2.CO[C@H]1C[C@H](O[C@H]2[C@H](C)O[C@@H](O[C@@H]3/C(C)=C/C[C@@H]4C[C@@H](C[C@]5(C=C[C@H](C)[C@@H](C(C)C)O5)O4)OC(=O)[C@@H]4C=C(C)[C@@H](O)[C@H]5OC/C(=C\C=C\[C@@H]3C)[C@]54O)C[C@@H]2OC)O[C@@H](C)[C@@H]1O | 1.04 |
| CCCCC(C#N)(Cn1cncn1)c1ccc(Cl)cc1 (configuration not stated) | 0.907 |
| Clc1ccc(C(c2ccc(Cl)cc2)C(Cl)(Cl)Cl)cc1 | 1.16 |
| CCC(C)(C)C(=O)OC1=C(c2ccc(Cl)cc2Cl)C(=O)OC12CCCCC2 | 1.06 |
| O=C1c2ccccc2C(=O)N1SC(Cl)(Cl)Cl | 1.16 |
| Cc1nnc(-c2ccccc2)c(=O)n1N | 1.1 |
| N#Cc1c(Cl)c(Cl)c(Cl)c(C#N)c1Cl | 1.1 |
| CC(C)N(C)S(=O)(=O)NC(=O)c1cc(-n2c(=O)cc(C(F)(F)F)n(C)c2=O)c(F)cc1Cl | 1.07 |
| COC(=O)N(C(=O)N1CO[C@@]2(C(=O)OC)Cc3cc(Cl)ccc3C2=N1)c1ccc(OC(F)(F)F)cc1 | 0.966 |
| CN1COCN(Cc2cnc(Cl)s2)/C1=N\[N+](=O)[O-] | 1.1 |
| CCCN(CCC)C(=O)SCc1ccccc1 | 1.13 |
| OC(Cn1cncn1)(c1ccc(F)cc1)c1ccccc1F (configuration not stated) | 0.961 |
| CC(C1CC1)C(O)(Cn1cncn1)c1ccc(Cl)cc1 (configuration not stated) | 1.03 |
| COC(=O)c1ccccc1S(=O)(=O)NC(=O)Nc1nc(C)nc(OC)n1 | 0.905 |
| CN(C)C(CSS(=O)(=O)O)CSS(=O)(=O)O | 1.1 |

| Compound | relative growth |
| --- | --- |
| CNC(=O)c1cc(Cl)cc(C)c1NC(=O)c1cc(Br)nn1-c1ncccc1Cl | 0.922 |
| CO/C=C(/C(=O)OC)c1ccccc1Oc1cc(Oc2ccccc2C#N)ncn1 | 1.08 |
| O=C(NC(=O)c1c(F)cccc1F)Nc1ccc(OC(F)(F)C(F)OC(F)(F)F)c(Cl)c1 (configuration not stated) | 0.98 |
| N#Cc1cc(Br)c(O)c(Br)c1 | 1.12 |
| CCOCN(C(=O)CCl)c1c(C)cccc1CC | 1.03 |
| CC1(C)[C@H](/C=C(\Cl)C(F)(F)F)[C@@H]1C(=O)OC(C#N)c1cccc(Oc2ccccc2)c1 (some centres not stated) | 1.16 |
| C#CCOc1ccc(CCNC(=O)C(OCC#C)c2ccc(Cl)cc2)cc1OC (configuration not stated) | 1.07 |
| O=[N+]([O-])/N=C1\NCCN1Cc1ccc(Cl)nc1 | 0.932 |
| Fc1ccc(Oc2ccnc3cc(Cl)cc(Cl)c23)cc1 | 1.06 |
| CC(Oc1ccc(Oc2ncc(C(F)(F)F)cc2Cl)cc1)C(=O)O (configuration not stated) | 1.17 |
| O=C(O)CNCP(=O)(O)O | 1.1 |
| C[N+]1(C)CCCCC1 | 1.03 |
| Oc1ccc(Cl)cc1Cc1cc(Cl)ccc1O | 0.922 |
| CCOP(=S)(OCC)Oc1cc(C)nc(C(C)C)n1 | 1.12 |
| CC(C)N(C(=O)COc1nnc(C(F)(F)F)s1)c1ccc(F)cc1 | 1.1 |
| CCCC1COC(Cn2cncn2)(c2ccc(Cl)cc2Cl)O1 (configuration not stated) | 1.02 |
| Nc1c([N+](=O)[O-])ccc(Oc2ccccc2)c1Cl | 1.15 |
| COC(=O)N(OC)c1ccccc1COc1ccn(-c2ccc(Cl)cc2)n1 | 1.15 |
